Compound activity: PubChem, several laboratories
This is a sample that favours compounds with a hit; in the whole collection about 2.6% have one here.
IDE act: IDE (human) activation, cell-based; AID 493087; hit rate 0.073% among 340,000; activation, % at 5.96 µM; HEK cells, FAbeta-B cleavage, fluorescence polarization; 0% vehicle, 100% cell-free pure enzyme wells; P14735;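 active = activation above the mean of all tested compounds plus 3 SD, set per screening campaign, cut at about 17% in these data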
Target sequence (P14735 whole entry, looked up): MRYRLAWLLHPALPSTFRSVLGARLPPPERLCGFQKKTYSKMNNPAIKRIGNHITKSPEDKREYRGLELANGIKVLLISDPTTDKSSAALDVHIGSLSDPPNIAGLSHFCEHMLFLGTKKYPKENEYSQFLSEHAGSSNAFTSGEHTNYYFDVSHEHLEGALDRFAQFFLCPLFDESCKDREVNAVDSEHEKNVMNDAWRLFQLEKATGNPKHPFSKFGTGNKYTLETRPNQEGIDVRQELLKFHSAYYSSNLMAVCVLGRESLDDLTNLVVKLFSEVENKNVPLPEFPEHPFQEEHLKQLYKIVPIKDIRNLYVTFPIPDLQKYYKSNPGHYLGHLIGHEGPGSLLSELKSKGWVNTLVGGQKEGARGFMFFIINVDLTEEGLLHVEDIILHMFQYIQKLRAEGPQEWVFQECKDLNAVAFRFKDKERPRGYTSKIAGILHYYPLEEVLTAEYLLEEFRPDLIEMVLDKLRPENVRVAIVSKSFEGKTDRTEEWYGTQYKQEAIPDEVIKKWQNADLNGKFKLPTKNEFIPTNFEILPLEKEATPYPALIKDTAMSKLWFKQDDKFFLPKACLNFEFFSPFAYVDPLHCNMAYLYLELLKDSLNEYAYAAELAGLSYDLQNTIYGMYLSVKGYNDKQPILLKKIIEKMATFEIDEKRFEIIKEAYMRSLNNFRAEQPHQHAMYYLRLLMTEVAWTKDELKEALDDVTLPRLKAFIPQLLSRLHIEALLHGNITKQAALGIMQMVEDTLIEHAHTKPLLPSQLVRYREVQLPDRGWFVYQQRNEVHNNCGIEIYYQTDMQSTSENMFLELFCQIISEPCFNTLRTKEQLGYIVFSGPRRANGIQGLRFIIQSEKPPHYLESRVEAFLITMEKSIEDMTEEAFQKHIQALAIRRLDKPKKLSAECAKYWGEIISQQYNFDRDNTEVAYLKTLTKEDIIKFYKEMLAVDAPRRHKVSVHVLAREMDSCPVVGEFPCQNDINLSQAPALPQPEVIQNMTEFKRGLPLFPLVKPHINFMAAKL
Myeloid diff 2: compounds promoting myeloid differentiation | ER-HoxA9 myeloid progenitors, lysozyme-GFP differentiation, flow cytometry | hit rate 1% among 360,000 | calls only at 10 µM;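 active = normalized GFP-positive differentiation at or above the plate's own cutoff, the solvent-only control mean plus 3 SD; inconclusive = no clear call, values can overlap the other calls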;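 note: cells exposed to compound for four days before flow analysis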
CRFBP-R2 block: CRF-BP/CRF-R2 complex antagonism | hit rate 0.59% among 350,000 | HEK293 CRF-R2/CRF-BP, CRF-induced calcium fluorescence | inhibition, % at 11.8 µM | AID 588475;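 active = inhibition of the ligand-induced calcium signal above about 50% at the single tested concentration, limit read from the data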
TPT1 inhibitor: inhibitors of Candida albicans tRNA 2'-phosphotransferase TPT1; recombinant caTPT1, FP RNA substrate dephosphorylation; inhibition, % at 5 µM; hit rate 0.81% among 300,000;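 active = inhibition above the mean of all tested compounds plus 3 SD, set per screening campaign, cut at about 24% in these data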;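 note: plate controls were DMSO alone for no effect and ferristatin control at 100 nM for full effect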
IDE cell inh: inhibitors of human insulin-degrading enzyme in cells. P14735. HEK cells, FAbetaB cleavage, fluorescence polarization. inhibition, % at 5.59 µM. hit rate 0.41% among 320,000. AID 434962;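 active = percent inhibition above the average of all tested compounds plus 3 SD, set per screening campaign, cut at about 16% in these data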;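 note: IDE supplied by intact live HEK cells; FP after avidin binding of uncleaved biotin substrate so inhibition keeps polarization high; 0% = DMSO wells and 100% = 60 µM reference IDE inhibitor Ii1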
CRFBP-R2 agonist: agonists of human CRF-binding protein/CRF-R2 receptor complex; HEK293 CRF-R2/CRF-BP, calcium dye fluorescence (FLIPR); percent of saturating CRF peptide response; activation, % at 13.2 µM; hit rate 0.46% among 350,000; AID 588473;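 active = activation of at least 50%, plus an integration ratio under a set limit after plate pattern correction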;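 note: plate controls were neutral control wells without compound for no effect and CRF at EC100 for full effect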
An asterisk follows results filed as active.

For Cc1nn(Cc2cccc(C(=O)O)c2)c(C)c1[N+](=O)[O-] the results were IDE act 2, Myeloid diff 2 inactive, CRFBP-R2 block -14, TPT1 inhibitor 1, IDE cell inh -7 and CRFBP-R2 agonist 0.
`Cc1ccc(NC(=O)CN(c2ccc(Cl)cc2)S(=O)(=O)c2cc([N+](=O)[O-])ccc2Cl)c(C)c1` gave Myeloid diff 2 inactive, CRFBP-R2 block 10, TPT1 inhibitor 0, IDE cell inh 0 and CRFBP-R2 agonist -1.
Screening CCOc1ccccc1NC(=O)C1CCC(=O)N1S(=O)(=O)c1ccc(C)cc1 (centres undefined) returned IDE act 6, Myeloid diff 2 inactive, CRFBP-R2 block 82* and CRFBP-R2 agonist -1.
For N#C/C(=C\c1ccc(F)c(F)c1)C(=O)NC1CCCCC1 the results were IDE act 3, Myeloid diff 2 inactive, CRFBP-R2 block -138, TPT1 inhibitor -1, IDE cell inh 5 and CRFBP-R2 agonist 1.
For COc1ccc(C2C(C(=O)c3ccco3)=C(O)C(=O)N2CCc2ccccc2)cc1OC (centres undefined) the results were IDE act 1, Myeloid diff 2 active, CRFBP-R2 block 1, TPT1 inhibitor -3, IDE cell inh -2 and CRFBP-R2 agonist -1.
Screening Cc1ccc(C(=O)N/C(=C\c2ccc(-c3ccc(Br)cc3)o2)C(=O)NCCCN(C)C)cc1 returned IDE act 7, Myeloid diff 2 active, CRFBP-R2 block 41, TPT1 inhibitor 8, IDE cell inh -7 and CRFBP-R2 agonist 1.
CC(=O)Oc1ccccc1Cn1c(C)c(C(=O)NCc2ccccc2C(F)(F)F)sc1=O was read as Myeloid diff 2 inactive.
Screening C/C(N=Nc1nc2ccccc2s1)=N\Nc1ccccc1O returned IDE act 7, Myeloid diff 2 inactive, CRFBP-R2 block -1, TPT1 inhibitor -2, IDE cell inh -5 and CRFBP-R2 agonist -1.
O=C(CNC(=O)C1COc2ccccc2O1)Nc1ccc(F)c(F)c1 (centres undefined) was read as IDE act 0, Myeloid diff 2 inactive, CRFBP-R2 block -15, IDE cell inh 8 and CRFBP-R2 agonist 7.
CC(C)COc1ccc(CNC(=S)Nc2ccccc2)cc1Cl was read as IDE act 3, Myeloid diff 2 inactive, CRFBP-R2 block 107*, TPT1 inhibitor -2, IDE cell inh 3 and CRFBP-R2 agonist 4.
Screening C[C@H](CO)N1C[C@H](C)[C@@H](CN(C)C(=O)c2ccc3ccn(C)c3c2)OCc2cn(nn2)CCCC1=O returned Myeloid diff 2 inactive, CRFBP-R2 block 63* and CRFBP-R2 agonist 0.
For Cc1ccc2[nH]c3c(NCCN4CCOCC4)ncnc3c2c1 the results were IDE act -4, Myeloid diff 2 inactive, CRFBP-R2 block -3 and CRFBP-R2 agonist -1.
Screening CC(O)CNc1ccc([N+](=O)[O-])cc1S(=O)(=O)N1CCOCC1 (centres undefined) returned IDE act -7, Myeloid diff 2 inactive, CRFBP-R2 block 12, TPT1 inhibitor -1, IDE cell inh 3 and CRFBP-R2 agonist 5.
Screening COc1ccc2[nH]c(=O)c(CN(C(=O)C(C)C)c3ccccc3OC)cc2c1 returned IDE act 1, Myeloid diff 2 active, CRFBP-R2 block -6, TPT1 inhibitor -3, IDE cell inh 0 and CRFBP-R2 agonist -1.
`CCCCOCCCn1c(-c2ccco2)nc2nc3ccccc3nc21` gave IDE act 1, Myeloid diff 2 active, CRFBP-R2 block 0, TPT1 inhibitor 12, IDE cell inh 1 and CRFBP-R2 agonist 1.
`COc1cc(OC)c2c(-c3ccccc3)cc(=O)oc2c1C(CCN1CCCCC1)c1ccc(N(C)C)cc1` (centres undefined) gave IDE act 0, Myeloid diff 2 inactive, CRFBP-R2 block -22, TPT1 inhibitor 1, IDE cell inh -4 and CRFBP-R2 agonist 8.
For CCOC(=O)N1CCN(S(=O)(=O)c2c(C(=O)N3CCCCC3)c(C)n(C)c2C)CC1 the results were IDE act 6, Myeloid diff 2 active, CRFBP-R2 block 13, TPT1 inhibitor 0, IDE cell inh 1 and CRFBP-R2 agonist 0.
`CC(=O)Nc1ccc(-c2csc(-c3cccnc3)n2)cc1` gave IDE act 5, Myeloid diff 2 inactive, CRFBP-R2 block -6, TPT1 inhibitor -1, IDE cell inh 0 and CRFBP-R2 agonist 0.
COc1ccc(CN2C(=O)c3ccccc3C2C(=O)NC2CCCCCC2)c(OC)c1 (centres undefined) was read as IDE act 6, Myeloid diff 2 inactive, CRFBP-R2 block 2 and CRFBP-R2 agonist -2.
CCCC/C=C/C(NC(=O)CCc1ccccc1)c1ccccc1 (centres undefined) was read as IDE act 7, Myeloid diff 2 active, CRFBP-R2 block 1, TPT1 inhibitor 1, IDE cell inh 3 and CRFBP-R2 agonist 0.
CCCCCc1nnc(NC(=O)C2CCCO2)s1 (centres undefined) was read as IDE act 36*, Myeloid diff 2 inactive, CRFBP-R2 block -16, TPT1 inhibitor 0, IDE cell inh 1 and CRFBP-R2 agonist 0.
`CC1(C)CSC(=NCc2ccccc2)N1C(=O)c1cccc([N+](=O)[O-])c1` gave IDE act -3, Myeloid diff 2 inactive, CRFBP-R2 block -95, TPT1 inhibitor 0, IDE cell inh 4 and CRFBP-R2 agonist 273*.
For O=S(=O)(NCCS(=O)(=O)N1CCN(c2ccc(F)cc2)CC1)c1ccc(F)cc1 the results were Myeloid diff 2 inactive, CRFBP-R2 block 38 and CRFBP-R2 agonist -3.
`Cc1ccc(S(=O)(=O)N/N=C/c2ccc(OC3CSC3)cc2)cc1` gave IDE act 5, CRFBP-R2 block -61, TPT1 inhibitor -1, IDE cell inh -2 and CRFBP-R2 agonist 75*.
Screening COc1ccc(Nc2c(-c3ccco3)nc3ccc(C)cn23)cc1 returned IDE act -2, Myeloid diff 2 active, CRFBP-R2 block 10, TPT1 inhibitor -3, IDE cell inh 1 and CRFBP-R2 agonist -2.
`Cc1cc(NC(=O)CN2CCN(S(=O)(=O)c3ccc4ccccc4c3)CC2)no1` gave IDE act 3, Myeloid diff 2 inactive, CRFBP-R2 block 50*, TPT1 inhibitor -2, IDE cell inh -1 and CRFBP-R2 agonist 3.
For Cc1csc(=O)n1CC(=O)OCC(=O)NNC(=O)c1ccccc1 the results were IDE act 2, Myeloid diff 2 inactive, CRFBP-R2 block -10, TPT1 inhibitor -5, IDE cell inh 2 and CRFBP-R2 agonist 1.
`COCC(=O)NCCc1ccc(S(N)(=O)=O)cc1` gave IDE act 2, Myeloid diff 2 active, CRFBP-R2 block 21, TPT1 inhibitor 6, IDE cell inh -7 and CRFBP-R2 agonist -1.
